Compound activity as filed in PubChem BioAssay.
KCNQ2 pot: potentiators of rat KCNQ2 potassium channel | Potassium voltage-gated channel subfamily KQT member 2 (Rattus norvegicus), O88943 | CHO-K1 KCNQ2, FluxOR thallium flux fluorescence; hits give high values | B-score at 10 µM | 310,000 tested, 0.54% active;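 active means fluorescence ratio B-score at least 3 SD of library B-scores, with initial fluorescence B-score within 3 of them, cut at about 5.3 in these data; same plate scores as AID 2156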;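 further: B-score of peak minus minimum over baseline fluorescence ratio after K+ and Tl+ stimulus; positive B-score means potentiation of KCNQ2 with more thallium influx and brighter signal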
Target sequence (O88943 whole entry, looked up): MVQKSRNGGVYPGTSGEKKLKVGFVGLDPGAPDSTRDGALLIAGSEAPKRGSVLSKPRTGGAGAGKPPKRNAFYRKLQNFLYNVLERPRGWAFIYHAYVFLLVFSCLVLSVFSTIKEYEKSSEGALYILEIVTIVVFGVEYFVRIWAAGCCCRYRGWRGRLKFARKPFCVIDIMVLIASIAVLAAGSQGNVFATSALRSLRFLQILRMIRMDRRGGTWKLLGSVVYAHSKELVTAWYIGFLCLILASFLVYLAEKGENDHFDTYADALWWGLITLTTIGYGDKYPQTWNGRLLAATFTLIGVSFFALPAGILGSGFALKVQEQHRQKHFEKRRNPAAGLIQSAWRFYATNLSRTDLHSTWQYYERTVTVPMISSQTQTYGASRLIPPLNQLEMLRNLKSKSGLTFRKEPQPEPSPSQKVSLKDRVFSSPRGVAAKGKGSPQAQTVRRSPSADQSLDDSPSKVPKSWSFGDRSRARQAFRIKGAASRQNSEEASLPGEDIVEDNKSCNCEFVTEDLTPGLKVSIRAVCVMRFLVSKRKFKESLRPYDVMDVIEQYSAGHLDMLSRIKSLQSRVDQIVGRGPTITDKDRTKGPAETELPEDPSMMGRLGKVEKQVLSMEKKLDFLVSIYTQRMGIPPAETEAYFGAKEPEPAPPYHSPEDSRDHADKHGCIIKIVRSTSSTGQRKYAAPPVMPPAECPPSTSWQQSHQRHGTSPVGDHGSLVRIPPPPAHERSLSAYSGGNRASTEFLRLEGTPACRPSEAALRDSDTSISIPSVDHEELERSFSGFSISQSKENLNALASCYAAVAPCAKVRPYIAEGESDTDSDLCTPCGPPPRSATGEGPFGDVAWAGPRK
KCNQ2 inh: rat KCNQ2 potassium channel inhibitors, primary screen, cell-based, CHO-K1, FluxOR thallium flux, B-score. 20 min; hits give low values. B-score at 10 µM. 310,000 tested, 1.1% active;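 active means fluorescence ratio B-score at most minus 3 library SDs, with starting brightness B-score within 2 library SDs, cut at about -5.5 in these data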
A number is an active result; n = inactive; x = no result given. Compounds with a hit are over-represented: about 1.6% of the library has one in this group of screens.

SMILES	KCNQ2 pot	KCNQ2 inh
COc1ccc(C2=NN(C(=O)CSc3ncccn3)C(c3ccc(C)cc3)C2)cc1 (centres undefined)	n	n
Cc1cccnc1Nc1nc(-c2ccccn2)cs1	n	n
O=C(NN1C(=O)/C(=C/c2cccc(O)c2)SC1=S)c1ccccc1O	n	-8.27
Cc1nc2c(c(C)nn2-c2ccccc2)c(C)c1CCC(=O)Nc1ccc(CN2CCCC2)cc1	n	-6.1
CCOC(=O)COc1ccc(C(=O)Nc2cccc(Cl)c2C)cc1	n	n
CSCCC(NS(=O)(=O)c1cccs1)C(=O)NCc1ccc(C)cc1 (centres undefined)	9.6	n
CCN(Cc1ccccc1)C(=O)CS(=O)(=O)c1ccccc1	n	n
CCc1ccc(-c2nc(CN3CCC(C(=O)NCCN(CC)c4ccccc4)CC3)c(C)o2)cc1	n	-6.5
Cc1nc2sc(C(=O)Nc3ccccc3Cc3ccccc3)c(C)c2c(=O)[nH]1	n	n
O=C(NCc1ccco1)c1cc2cc(Br)ccc2o1	x	n
Cc1oc2c(cc(NS(=O)(=O)c3ccc(C(C)C)cc3)c3ccccc32)c1C(=O)O	n	-5.8
COc1ccc(/C=C2\C(=O)N(Cc3ccc(F)cc3)CC(=O)N2Cc2ccccc2)cc1	n	-6.09
CC1CCCC(NC(=S)Nc2cccc(S(=O)(=O)N(C)C)c2)C1C (centres undefined)	n	n
COc1ccccc1/C=N/NC(=O)c1cc2c(ccc3ccccc32)o1	n	-6.4
COc1ccc(-n2nc3c(c2NC(=O)COc2ccccc2F)CS(=O)(=O)C3)cc1	n	n
Cc1ccc(S(=O)(=O)NC(=O)Nc2ccc(C)cn2)cc1	x	n
O=C(O)c1cc(S(=O)(=O)Nc2ccccc2Cc2ccccc2)ccc1Cl	n	-8.11
O=C(CN1C(=O)NC2(CCCC2)C1=O)OCCOc1ccc(Br)cc1	x	n
Cc1oc2cc3oc(=O)c(CCC(=O)N[C@H](C(=O)O)C(C)C)c(C)c3cc2c1C	n	n
Cn1nnc2c[n+](CC(=O)c3ccc(Cl)cc3)cc(Br)c21	n	-6.1
O=C(NC(=S)N1CCN(Cc2ccc3c(c2)OCO3)CC1)c1cccc(Br)c1	9.5	n
O=C(NC1CCCCC1)C1CC=CCC1C(=O)OCC(Cl)=C(Cl)Cl (centres undefined)	n	-5.5
O=C(O)c1ccc(/C=C/c2nc3sc4c(c3c(=O)[nH]2)CCC4)cc1	n	n
Cc1ccc(C(O)Cn2nc(C)cc2C)cc1 (centres undefined)	x	n
O=C(c1ccc2ccccc2c1)N1CCN(c2ccccc2)CC1	n	-5.6
SMILES	KCNQ2 pot	KCNQ2 inh
COc1ccc(OC)c(CCNC(=O)Cn2sc3nc(C)cc(C)c3c2=O)c1	n	-9.3
Cc1ccc(S(=O)(=O)NCC(=O)N(CC(=O)NCc2ccco2)Cc2ccc(F)cc2)cc1	x	n
Cc1ccc(NS(=O)(=O)c2ccccc2Cl)c2c1CC(C)(C)O2	n	-5.99
CCS(=O)(=O)N1CCN=C1SCc1ccc(F)cc1	n	n
O=C(COc1ccccc1Cl)NCC(c1cccs1)N1CCOCC1 (centres undefined)	x	n
COc1cc(/C=C(/C#N)c2ccc(F)cc2)ccc1Oc1ccc([N+](=O)[O-])cn1	x	n
CC(NC(=O)Nc1ccc(Cl)cc1)c1ccccc1 (centres undefined)	x	n
COc1cc2c(cc1Cl)/C(=C\CCN(C)C)c1ccccc1S2	x	n
Cc1ccc(N(C(=O)NC2CCCCC2)C2=NCCCCC2)cc1	n	-5.81
CCN(CC)S(=O)(=O)c1ccc(-c2nnc(SC)o2)cc1	n	n
CCc1cc(C(=O)OC)c(NC(=O)CC2NCCNC2=O)s1 (centres undefined)	n	n
COc1cccc(-c2ccc(NC(=O)C3CCCN(Cc4nccn4C)C3)cc2)c1 (centres undefined)	x	n
CCC(C)N(CC(=O)Nc1cccc(C)c1C)C(=O)CCl (centres undefined)	n	n
O=C(N/N=C/c1cc(Br)cc(Br)c1O)c1ccncc1	n	n
C=CCn1c(O)c(N=NC(=S)Nc2ccc(OC)cc2)c2ccccc21	n	n
CCc1nc2ccccc2c(C(=O)OCC(=O)NCc2ccc3c(c2)OCO3)c1C	n	-5.8
O=C(NCCCN1CCOCC1)C(C(=O)NCCCN1CCOCC1)c1ncc(C(F)(F)F)cc1Cl	n	n
C#C[C@]1(O)CCC2C3CCC4=CC(=O)CC[C@@H]4C3CC[C@@]21C (some centres undefined)	x	n
COC(=O)c1cn(NC(=O)Cc2ccc(Cl)c(Cl)c2)c(=O)c2ccccc12	30	n
CC(C)CC(C(=O)NC1CCCC1)N(Cc1cccs1)C(=O)c1snc(C(N)=O)c1N (centres undefined)	n	-5.73
CCN1CCN(C(=O)c2ccc(N3CC4CC(C3)c3cccc(=O)n3C4)c(NC(=O)c3cc(OC)cc(OC)c3)c2)CC1 (centres undefined)	n	n
CCCn1c(SCC(=O)Nc2ccccc2-c2ccccc2)nnc1-c1ccoc1C	n	-5.8
O=c1[nH]cc(N=Cc2cc([N+](=O)[O-])ccc2O)c(=O)[nH]1	x	n
Cc1ccc(CNC(=O)C(=O)NCC2CCCN2S(=O)(=O)c2cccs2)cc1 (centres undefined)	x	n
O=C(Nc1ccc(Cl)c(Cl)c1)Nc1ccccc1O	11	n
SMILES	KCNQ2 pot	KCNQ2 inh
COc1ccc(C2(C(=O)NCc3ccccc3Cl)CCOCC2)cc1OC	n	n
Cc1sc2nc(CN3CCN(c4ccc(O)cc4)CC3)[nH]c(=O)c2c1C	n	n
CC1CN(C(=O)COC(=O)c2ccc(C#N)cc2)CC(C)O1 (centres undefined)	x	n
COC(=O)CCSC(=S)N1CCOCC1	n	n
O=c1cc(O)n(Cc2ccc(F)cc2)c(=O)[nH]1	x	n
COc1ccccc1/C=C/C(=O)NC(=S)NCC1CCCO1 (centres undefined)	n	-7.08
Cc1c(C(=O)NCc2ccccc2)c(-c2ccccc2)nn1-c1ccccc1	n	-5.6
O=C(c1ccco1)N1CCN(C(=O)c2ccc(COc3ccc4c(c3)CCC4)o2)CC1	x	n
CC1(C)Cc2cccc(OCC(=O)N3CCN(c4ccccc4Cl)CC3)c2O1	n	-6.2
CC(=O)NC1=C(NC2CCS(=O)(=O)C2)C(=O)c2ccccc2C1=O (centres undefined)	6.1	n
Cc1ccc(CC(=O)N(Cc2ccccc2)c2ccccn2)cc1	x	n
CS(=O)(=O)N1CCC(Oc2cccc(C(=O)NCCCC3CCCC3)c2)CC1	x	n
CCN1CCN(S(=O)(=O)Cc2ccccc2Cl)CC1	x	n
COc1cccc(N2CCN(S(=O)(=O)c3ccc(-c4cnc(C5CC5)o4)cc3)CC2)c1	n	n
COc1ccc2[nH]cc(CCN=C3SCC(=O)N3C)c2c1	n	n
O=C(N/N=C/c1ccc(-n2ccnc2)cc1)c1cccs1	n	n
COc1ccc(S(=O)(=O)N2CCCCCC2)cc1C(=O)N(C)CC(=O)Nc1cc(C)ccc1C	x	n
Cn1c(NCc2c[nH]c3ccccc23)nc2ccccc21	x	n
CC1(C)C(=O)NCCN1C(=O)CC1C(=O)NCCN1Cc1cccc(C(F)(F)F)c1 (centres undefined)	x	n
O=C(OCc1ccc(C(=O)c2ccccc2)cc1)c1cccc(-c2nnc(-c3ccccc3)o2)c1	x	n
CCN(c1ccc(OC)cc1)S(=O)(=O)N1CCCC(C(=O)NCc2cccc(C)c2)C1 (centres undefined)	n	-6.37
Cc1c(NC(=S)NC(=O)c2ccc(Br)o2)c(=O)n(-c2ccccc2)n1C	x	n
COC(=O)c1c(C(=O)OC)c(-c2cccc(F)c2)n2c1CS(=O)C2 (centres undefined)	n	n
COc1ccc(S(=O)(=O)Nc2cc(Cl)ccc2OC)cc1	x	n
O=C(NN1C(=O)C2C3C=CC(C3)C2C1=O)c1ccncc1 (centres undefined)	n	n
COc1cc(C(=O)NNC(=S)Nc2ccc(S(N)(=O)=O)cc2)cc(OC)c1OC	n	-6.1
